Measurements from ChEMBL document CHEMBL1157539, “Thousands of chemical starting points for antimalarial lead identification” (Nature, 2010).

Tests used:
Assay type in all cases: functional
Plasmodium falciparum [1] = experiment: GSK_TCMDC: Inhibition of Plasmodium falciparum 3D7 in whole red blood cells, using parasite LDH activity as an index of growth. Test compounds present at 2uM
Plasmodium falciparum [2] = experiment: GSK_TCMDC: Inhibition of Plasmodium falciparum Dd2 in whole red blood cells, using parasite LDH activity as an index of growth. Test compounds present at 2uM
HepG2 = experiment: GSK_TCMDC: Percent inhibition of human HepG2 cell line. Test compounds present at 10uM.

Row | Structure (SMILES) | Inhibition (Plasmodium falciparum [1]) | Inhibition (Plasmodium falciparum [2]) | Inhibition (HepG2)
1 | CC(=O)N/N=C/[C@H](CCc1ccccc1)NC(=O)[C@H](CC(C)C)NC(=O)c1ccc(OCCN2CCOCC2)cc1 | 96% | 87% | 4%
2 | CCOc1ccc2nc(N(CCCn3ccnc3)C(=O)C=Cc3cccs3)sc2c1.Cl | 97% | 97% | 0%
3 | O=C(CCc1cccc(O)c1)NCC(NCCCNc1cc(=O)c2ccccc2[nH]1)c1cc(Br)cc(Br)c1 (configuration not stated) | 86% | 37% | 0%
4 | CCCNCc1ccc(-c2ccc(CN(CC3CCCO3)C(=O)C3CC(=O)c4ccccc43)cc2)nc1.O=C(O)C(F)(F)F (configuration not stated) | 100% | 65% | 0%
5 | Cc1ccc(F)c(CN2CCC(N3CC(c4ccccc4)(c4ccccc4)OC3=O)CC2)c1Cl | 95% | 89% | 11%
6 | COc1ccc2nccc(N3CCC(CCNCc4cc5c(cn4)OCCO5)CC3)c2n1.Cl | 100% | 100% | 18%
7 | O=C(Nc1cccc(CN2CCCN(CC3CC3)CC2)c1)c1ccc(Cl)c(Cl)c1.O=C(O)C(F)(F)F | 92% | 5% | 13%
8 | COC(=O)c1cccc(CNCc2cccc(-c3cccc(-c4nc5cccc(C)c5[nH]4)c3)c2)c1.O=C(O)C(F)(F)F | 100% | 47% | 0%
9 | CCC(Cc1cnc2nc(N)nc(N)c2n1)c1ccc(C(=O)N[C@@H](CCC(=O)O)C(=O)O)cc1 (some centres not stated) [EDATREXATE] | 93% | 98% | 64%
10 | COc1ccc2c(NN=Cc3ccc(Cl)cc3)ccnc2c1 | 100% | 100% | 8%
11 | COCCNCc1ncsc1-c1ccc2c(Nc3cc(O)ccc3C)ccnc2c1 | 100% | 40% | 9%
12 | CC(C)(C)c1ccc(NC(=O)c2ccc(CN3CCCN(Cc4ccsc4)CC3)cc2)cc1.O=C(O)C(F)(F)F | 96% | 0% | 50%
13 | Cc1[nH]c(C)c(-c2ccc(-c3cccc(OC(F)(F)F)c3)nc2)c(=O)c1Cl | 98% | 97% | 30%
14 | CC(C)NCc1ccc(OCc2cccc(COc3ccc(CNC(C)C)cc3I)c2)c(I)c1.Cl | 100% | 92% | 100%
15 | C[C@H](NC(=O)c1c(OC2CN(C(c3ccccc3)c3ccccc3)C2)c(-c2ccccc2)nc2ccccc12)C1CCCCC1 | 92% | 74% | 0%
16 | N#Cc1cccc(CN2CCCN(c3ccc(NC(=O)c4cccs4)cc3)CC2)c1.O=C(O)C(F)(F)F | 96% | 95% | 0%
17 | CCN(CCCN1CCCCC1)c1cc(C)nc(Nc2ccc(Cl)c(C(F)(F)F)c2)n1.O=C(O)C(F)(F)F | 96% | 55% | 43%
18 | N#CN1CC[C@@H](OC(=O)N[C@@H]2C[C@H]2c2ccccc2)C1 | 84% | 56% | 0%
19 | COc1ccc(C2=C(Nc3ccc4oc5ccccc5c4c3)c3ccccc3C2=O)cc1 | 93% | 92% | 9%
20 | Cc1cccc2nc(-c3cccc(-c4ccc(CNCCCN5CCCC5=O)cc4)c3)[nH]c12.O=C(O)C(F)(F)F | 100% | 38% | 5%

Row | Structure (SMILES) | Inhibition (Plasmodium falciparum [1]) | Inhibition (Plasmodium falciparum [2]) | Inhibition (HepG2)
21 | Cn1nc(-c2cccc(CNCc3ccccc3)c2)c2cnc(NC3CCCC3)nc21 | 85% | 11% | 5%
22 | COc1ccc(OC)c(NC(=O)c2c(-c3c(F)cccc3Cl)noc2C)c1 | 94% | 25% | 0%
23 | COc1ccc(C(C(=O)NC2CCN(C[C@H](O)c3ccnc4ccc(OC)cc34)CC2)N2CCc3ccccc3C2)cc1 (some centres not stated) | 96% | 30% | 19%
24 | CN(C(=O)c1ccccc1)C1c2cc(C#N)ccc2OC(C)(C)C1O (configuration not stated) | 97% | 4% | 8%
25 | CCC(=O)N(c1ccccc1)C1CCN(CCCC(NC(=O)Nc2cc(C(F)(F)F)cc(C(F)(F)F)c2)c2ccc(Cl)c(Cl)c2)CC1 (configuration not stated) | 99% | 18% | 29%
26 | Cc1ccc(Nc2nc3cc(N(C)c4ccnc(Nc5cccc(CCS(C)(=O)=O)c5)n4)ccc3n2C)cc1.O=C(O)C(F)(F)F | 99% | 73% | 78%
27 | O=C(N[C@@H](CC1CCCCC1)C(=O)NCCc1ccc(Cl)c(Cl)c1)c1ccc(O)c(-c2ccc(Cl)c(Cl)c2)c1 | 100% | 99% | 0%
28 | CCCCCC(C)C(C)c1cc(O)c2c(c1)OC(C)(C)CC2(O)c1ccnn1C (configuration not stated) | 98% | 95% | 20%
29 | CC1CN(C(=O)c2sc3ccccc3c2Cl)CC(C)O1 (configuration not stated) | 100% | 98% | 0%
30 | Br.CCc1ccc(OCCCON2C(=N)N=C(N)NC2(C)C)cc1 | 95% | 95% | 64%
31 | Clc1nc(Cl)c2c(ccn2Cc2ccccc2)n1 | 100% | 61% | 0%
32 | CCOC(=O)c1ccc(NC(=O)N(Cc2ccc(-c3ccc(CN4CCNCC4)cc3)cc2)C2CCN(Cc3ccccc3)CC2)cc1.O=C(O)C(F)(F)F | 100% | 93% | 14%
33 | CCn1cc(-c2nc(-c3cc(OC)cc(OC)c3)no2)c(=O)c2ccccc21 | 89% | 77% | 0%
34 | COc1ccc(-n2nc(C)cc2C(=O)NCc2ccc(-c3c(C)noc3C)cc2)cc1 | 100% | 92% | 3%
35 | CO/C(=C\C=C\c1cc2cc(Cl)c(Cl)cc2[nH]1)C(=O)NCCCN1CCN(c2cccc(CCCO)c2)CC1 | 90% | 36% | 66%
36 | CCNS(=O)(=O)c1ccc(Oc2ccc([N+](=O)[O-])cc2)cc1 | 94% | 85% | 1%
37 | Cc1cc(N[C@@H](Cc2ccccc2)C(=O)NCc2cccc(F)c2)nc(NCCc2ccc(F)cc2)n1.O=C(O)C(F)(F)F | 99% | 69% | 0%
38 | CC(C)C1C(O)=C(c2ccc3ccccc3c2)C(=O)N1CC1CCCCC1 (configuration not stated) | 84% | 43% | 11%
39 | CCOc1ccccc1NC(=O)Nc1ccc2c(c1)CCN(C1CCC1)CC2.Cl | 88% | 2% | 15%
40 | CC(C)(C)c1ccc(-c2ccccc2CNC(=O)c2cccc(O)c2)cc1 | 99% | 88% | 3%

Row | Structure (SMILES) | Inhibition (Plasmodium falciparum [1]) | Inhibition (Plasmodium falciparum [2]) | Inhibition (HepG2)
41 | O=C(NCCN1CCCC1)c1cccc(-c2ccc(-c3nc4ccccc4[nH]3)cc2)c1 | 100% | 36% | 20%
42 | O=C(Nc1ccccc1O)c1ccc(S(=O)(=O)c2ccc(Cl)cc2)cc1 | 90% | 85% | 18%
43 | CN1CCCN(Cc2ccc(-c3cccc(NC(=O)c4cccc(Cl)c4)c3)cc2)CC1.O=C(O)C(F)(F)F | 100% | 32% | 33%
44 | CO/C(=C\C=C\c1cc2cc(Cl)c(Cl)cc2[nH]1)C(=O)NCCCN1CCN(c2ccc(OC)cc2)CC1 | 99% | 44% | 40%
45 | Cc1cc(C2CCN(CCCCNC(=O)c3ccc(-c4ccc(C(F)(F)F)cc4)cc3)CC2)c(C)cc1OCCOC1CCCCO1 (configuration not stated) | 95% | 5% | 30%
46 | Br.CCCCCCCNCCNc1cc(C)nc2ccccc12 | 100% | 99% | 58%
47 | Cc1cccc2nc(-c3cccc(-c4ccc(NC(=O)Cc5ccc[n+]([O-])c5)cc4)c3)[nH]c12 | 99% | 87% | 11%
48 | COc1cc(F)c2ncc(F)c([C@@H](O)CN3CCC(NCc4cc5c(cn4)OCCO5)CC3)c2c1.Cl | 100% | 88% | 1%
49 | COc1ccc2nccc([C@@H](O)CN3CCC(NCc4ccc5c(c4)sc(=O)n5C)CC3)c2c1.O=C(O)C(=O)O | 100% | 72% | 10%
50 | COc1ccccc1NC(=O)Nc1cccc(-c2ccc(-c3nc4cc(C(F)(F)F)ccc4[nH]3)cc2)c1 | 100% | 76% | 28%
51 | O=C(OCc1ccccc1)N1CCc2c([nH]c3ccccc23)C1CCC(F)(F)F (configuration not stated) | 94% | 81% | 0%
52 | CCOc1c(Cl)cc(Cl)cc1CNCCCNc1nc2ccccc2[nH]1.Cl | 94% | 1% | 18%
53 | COc1ccc(-c2nc3cc4ccccc4nc3[nH]2)c(OCC(O)CNC(C)C)c1.Cl (configuration not stated) | 98% | 96% | 19%
54 | O=[N+]([O-])c1ccccc1C=NN=c1c2c([nH]c3ccccc13)CCCC2 | 97% | 99% | 0%
55 | CN1CCN(c2ncnc3ccc(NC(=O)Nc4ccc(Cl)c(Cl)c4)cc23)CC1 | 100% | 89% | 7%
56 | CCC(C)(C)c1ccc(S(=O)(=O)Nc2ccc(Cl)c(OCCN3CCCCC3)c2)cc1 | 88% | 93% | 100%
57 | CCOc1ccc(C(=O)Nc2cc(Cl)ccc2O)cc1Cl | 83% | 84% | 11%
58 | Cl.Cn1c(/C=C/C(=O)NC2CCC(CCN3CCc4ccc(C#N)cc4CC3)CC2)cc2ccccc21 (configuration not stated) | 100% | 29% | 15%
59 | N#Cc1ccc2[nH]c(-c3ccccc3)nc2c1 | 95% | 1% | 7%
